Test results taken from PubChem BioAssay (NCI).
This is part of a sample that, as a whole, favours compounds with a hit. Of some 79,000 tested, about 15% had one in any assay. Activity calls are given as the source filed them. Cut-off read from the data, not from the text of the source: active = growth inhibition above about 70%; inactive = the rest.

Columns and labels:
[1] = NCI Yeast Anticancer Drug Screen. Data for the rad50 strain (AID 155);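 note: 0% = growth of vehicle-only cultures of the same strain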; details: S. cerevisiae rad50 strain growth inhibition, active compounds read high
How it was run: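 Vehicle-treated cultures provide the reference for the growth inhibition reported for compound-exposed, repair-deficient yeast.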

[2] = NCI Yeast Anticancer Drug Screen. Data for the mec2-1 strain (AID 157); details: S. cerevisiae mec2-1 strain, active compounds read high
How it was run: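 Cells of the genetically defined mec2-1 yeast strain are incubated with test compound. Inhibition of growth is calculated against vehicle-treated controls.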

[3] = NCI Yeast Anticancer Drug Screen. Data for the sgs1 mgt1 strain (AID 161);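 note: 0% = growth of cultures given vehicle only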; details: S. cerevisiae sgs1 mgt1 strain, active compounds read high
How it was run: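 Mutant yeast exposed to compound; growth scored against vehicle-only wells.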

[4] = NCI Yeast Anticancer Drug Screen. Data for the cln2 rad14 strain (AID 165);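 note: 0% = growth equal to vehicle treated cultures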; details: S. cerevisiae cln2 rad14 strain, active compounds read high
How it was run: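 The screen exposed genetically defined yeast (cln2 rad14) to test compounds and scored growth inhibition relative to vehicle-treated controls.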

[5] = NCI Yeast Anticancer Drug Screen. Data for the bub3 strain (AID 167); details: S. cerevisiae bub3 mutant strain, active compounds read high
How it was run: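 Mutant yeast screening strain plus compound; vehicle-treated cultures serve as the 0% inhibition reference.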

[6] = NCI Yeast Anticancer Drug Screen. Data for the mlh1 rad18 strain (AID 175); details: S. cerevisiae mlh1 rad18 strain growth inhibition, active compounds read high
How it was run: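 Compound-treated yeast growth, normalised to vehicle controls. Strain bears defined DNA repair mutations.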

[7] = at 5.0 µM (retest, dose inferred, filed as 0.5)
[8] = at 50.0 µM (retest, dose inferred, filed as 5.0)

Measured: growth inhibition

Cc1ccc(S(=O)/C=C/S(=O)(=O)c2ccc(C)cc2)cc1 (stereo not given)
active: [1]; [7] 99% | [1]; [8] 99% | [1]; at 50.0 µM 99.3% | [2]; [7] 99% | [2]; [8] 100% | [2]; at 50.0 µM 99.6% | [3]; [7] 100% | [3]; [8] 100% | [3]; at 50.0 µM 99.5% | [4]; [7] 98% | [4]; [8] 100% | [4]; at 50.0 µM 99.5% | [5]; [7] 99% | [5]; [8] 100% | [5]; at 50.0 µM 99.6% | [6]; [7] 100% | [6]; [8] 100% | [6]; at 50.0 µM 99.5%

O=C(COC(=O)c1ccc(O)cc1)c1ccc(-c2ccccc2)cc1
inactive: [1]; [7] -16% | [1]; [8] -13% | [1]; at 50.0 µM 21.7% | [2]; [7] -4% | [2]; [8] 11% | [2]; at 50.0 µM 25.4% | [3]; [7] -1% | [3]; [8] 12% | [3]; at 50.0 µM 19.9% | [4]; [7] 22% | [4]; [8] -45% | [4]; at 50.0 µM 28.1% | [5]; [7] 6% | [5]; [8] -20% | [5]; at 50.0 µM 17.6% | [6]; [7] -5% | [6]; [8] 24% | [6]; at 50.0 µM 19.9%

O=C1C(N2CCOCC2)=C(Cl)C(=O)c2ncccc21
active: [1]; [8] 95% | [1]; at 50.0 µM 83.8% | [2]; [8] 97% | [2]; at 50.0 µM 83.8% | [3]; [8] 96% | [3]; at 50.0 µM 89.8% | [4]; [8] 92% | [4]; at 50.0 µM 89% | [5]; [8] 97% | [5]; at 50.0 µM 89.7% | [6]; [8] 96% | [6]; at 50.0 µM 89.3%
inactive: [1]; [7] 66% | [2]; [7] 30% | [3]; [7] 35% | [4]; [7] 13% | [5]; [7] 31% | [6]; [7] 61%

O=C1/C(=C/c2ccc(Cl)c(Cl)c2)CN(C(=O)CCN2CCOCC2)C/C1=C\c1ccc(Cl)c(Cl)c1
inactive: [1]; at 50.0 µM 41%
active: [1]; [7] 99% | [1]; [8] 86% | [2]; [7] 99% | [2]; [8] 94% | [2]; at 50.0 µM 85.8% | [3]; [7] 99% | [3]; [8] 92% | [3]; at 50.0 µM 85.2% | [4]; [7] 90% | [4]; [8] 89% | [4]; at 50.0 µM 87.3% | [5]; [7] 99% | [5]; [8] 89% | [5]; at 50.0 µM 89% | [6]; [7] 99% | [6]; [8] 88% | [6]; at 50.0 µM 87.5%

[O-][n+]1ccc(Br)c(/C=C/c2ccccc2)c1
inactive: [1]; [7] 0% | [1]; [8] 20% | [1]; at 50.0 µM 24.1% | [2]; [7] -5% | [2]; [8] 32% | [2]; at 50.0 µM 18.1% | [3]; [7] -2% | [3]; [8] 23% | [3]; at 50.0 µM 20% | [4]; [7] 0% | [4]; [8] 9% | [4]; at 50.0 µM 2.3% | [5]; [7] -5% | [5]; [8] 9% | [5]; at 50.0 µM 24.6% | [6]; [7] 2% | [6]; at 50.0 µM 56.1%
active: [6]; [8] 79%

CSc1ncc2c(n1)-c1ccccc1OC2NC1CC1 (stereo not given)
inactive: [1]; [7] 24% | [1]; [8] 22% | [2]; [7] 18% | [2]; [8] 16% | [2]; at 50.0 µM 62.5% | [3]; [7] 17% | [3]; [8] 20% | [3]; at 50.0 µM 11.3% | [4]; [7] 26% | [4]; [8] 27% | [4]; at 50.0 µM -2.85% | [5]; [7] 24% | [5]; [8] 28% | [5]; at 50.0 µM 14.6% | [6]; [7] 18% | [6]; [8] 12% | [6]; at 50.0 µM -7.35%
active: [1]; at 50.0 µM 71.5%

CC1(c2ccc(Cl)cc2)OC(=O)c2c1ccc1ccccc21 (stereo not given)
inactive: [1]; [7] 13% | [1]; [8] 55% | [2]; [7] -1% | [2]; [8] 53% | [3]; [7] 7% | [3]; [8] 55% | [4]; [7] 2% | [4]; [8] 47% | [5]; [7] 22% | [5]; [8] 52% | [6]; [7] -1%
active: [1]; at 50.0 µM 97.7% | [2]; at 50.0 µM 93.6% | [3]; at 50.0 µM 98% | [4]; at 50.0 µM 88.8% | [5]; at 50.0 µM 97.8% | [6]; [8] 75% | [6]; at 50.0 µM 96%

Oc1ccc2c(c1)OCC1c3ccccc3OC21 (stereo not given)
inactive: [1]; [7] 24% | [2]; [7] 38% | [2]; at 50.0 µM 64.3% | [3]; [7] 28% | [3]; at 50.0 µM 66.3% | [4]; [7] 23% | [4]; [8] 56% | [4]; at 50.0 µM 50.1% | [5]; [7] 37% | [6]; [7] 50%
active: [1]; [8] 71% | [1]; at 50.0 µM 76.7% | [2]; [8] 78% | [3]; [8] 73% | [5]; [8] 89% | [5]; at 50.0 µM 75% | [6]; [8] 88% | [6]; at 50.0 µM 76.7%

CCOC(=O)c1ccc(NC(=O)O/N=C(/Cl)CC)cc1
active: [1]; [8] 83% | [2]; [8] 71% | [2]; at 50.0 µM 78.5% | [3]; [8] 75% | [3]; at 50.0 µM 80.1% | [6]; [8] 86%
inactive: [1]; [7] 4% | [1]; at 50.0 µM 67% | [2]; [7] -7% | [3]; [7] -26% | [4]; [7] 35% | [4]; [8] 51% | [4]; at 50.0 µM 64.8% | [5]; [7] -40% | [5]; [8] 51% | [5]; at 50.0 µM 63.8% | [6]; [7] 8% | [6]; at 50.0 µM 69.7%

O=C(CCCl)Nc1cc2ccccc2oc1=O
inactive: [1]; [7] -19% | [1]; [8] -19% | [1]; at 50.0 µM -8.5% | [2]; [7] -2% | [2]; [8] -17% | [2]; at 50.0 µM 15.9% | [3]; [7] -10% | [3]; [8] 23% | [3]; at 50.0 µM 6.65% | [4]; [7] 1% | [4]; [8] 13% | [4]; at 50.0 µM 0.55% | [5]; [7] -4% | [5]; [8] -10% | [5]; at 50.0 µM -1.1% | [6]; [7] -16% | [6]; [8] 19% | [6]; at 50.0 µM -2.15%
